# The whole screen tested about 310,000 compounds, of which about 14,000 (4.5%) showed an effect of 50% or more. Effects have a minus sign here. This excerpt belongs to a sample that is enriched for strong results.
# Target: human ether-à-go-go-related gene (hERG) potassium channel (human, UniProt Q12809)
# Experiment: primary screen, population patch clamp on CHO cells stably expressing hERG; higher = less effect of the substance
# 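Also: peak tail current of the secondary pulse compared with the same well before compound.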
# Chain of human ether-à-go-go-related gene (hERG) potassium channel (Q12809 whole entry, looked up): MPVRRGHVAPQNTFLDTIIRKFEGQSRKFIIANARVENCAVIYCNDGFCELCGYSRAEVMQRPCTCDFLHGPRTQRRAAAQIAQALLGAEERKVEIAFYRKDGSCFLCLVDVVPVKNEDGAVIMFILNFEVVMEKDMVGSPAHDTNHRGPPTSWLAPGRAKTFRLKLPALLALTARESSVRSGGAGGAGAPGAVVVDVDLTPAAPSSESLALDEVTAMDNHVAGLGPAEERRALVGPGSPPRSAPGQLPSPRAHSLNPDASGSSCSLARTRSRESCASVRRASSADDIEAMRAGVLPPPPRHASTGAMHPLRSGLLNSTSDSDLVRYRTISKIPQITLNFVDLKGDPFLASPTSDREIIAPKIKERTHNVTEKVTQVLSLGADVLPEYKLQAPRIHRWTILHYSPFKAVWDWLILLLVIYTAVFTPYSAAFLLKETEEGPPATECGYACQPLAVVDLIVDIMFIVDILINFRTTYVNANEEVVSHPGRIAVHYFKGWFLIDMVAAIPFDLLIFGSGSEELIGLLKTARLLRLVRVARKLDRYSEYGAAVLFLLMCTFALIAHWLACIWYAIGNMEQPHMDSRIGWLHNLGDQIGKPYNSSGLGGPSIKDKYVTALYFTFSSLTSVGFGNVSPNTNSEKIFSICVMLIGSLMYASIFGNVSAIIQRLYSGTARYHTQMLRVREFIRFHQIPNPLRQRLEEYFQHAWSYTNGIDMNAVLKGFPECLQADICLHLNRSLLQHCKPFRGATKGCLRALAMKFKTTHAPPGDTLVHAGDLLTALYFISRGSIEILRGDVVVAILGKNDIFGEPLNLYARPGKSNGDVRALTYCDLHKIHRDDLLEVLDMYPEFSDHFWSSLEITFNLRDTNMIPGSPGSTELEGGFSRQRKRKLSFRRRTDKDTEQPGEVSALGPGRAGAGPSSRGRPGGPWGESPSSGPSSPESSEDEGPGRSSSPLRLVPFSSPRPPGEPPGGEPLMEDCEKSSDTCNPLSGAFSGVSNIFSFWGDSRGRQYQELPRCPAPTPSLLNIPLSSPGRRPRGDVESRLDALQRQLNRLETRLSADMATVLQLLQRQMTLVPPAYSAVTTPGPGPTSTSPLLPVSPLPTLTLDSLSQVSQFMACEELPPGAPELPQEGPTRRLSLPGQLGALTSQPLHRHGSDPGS
row,SMILES,"hERG current change (%, negative = inhibition) at 10uM [%]"
1,COCC(C)NC(=O)c1noc2c1CCc1cc(OC)ccc1-2 (stereo not shown),-25.9
2,CCC(=O)c1cc(F)ccc1OCC(=O)N1CCN(c2ccc(F)cc2)CC1,-72.1
3,O=C1CN(C(=O)CSc2nc3ccccc3c(=O)n2CC2CCCO2)c2ccccc2N1 (stereo not shown),-31.3
4,CCN(CC)C(=O)C1CCN(Cc2cn(C)nc2-c2ccc(Oc3ccccc3)cc2)CC1,-46.9
5,CC1=CN2C(=N)/C(=C/c3ccc(Sc4ccc(C)cc4)o3)C(=O)N=C2S1,10.1
6,Cl.N/C(=N\O)C1COc2ccccc2O1 (stereo not shown),16.4
7,CC(c1ccccc1)n1cncc1C(=O)O (stereo not shown),18
8,COc1cc(SC)ccc1C(=O)N1CCN(Cc2ccccc2)CC1,-62.7
9,CN(C)/C=C/C(=O)c1ncc(C(F)(F)F)cc1Cl,8.95
10,CC1CCCCN1CC(=O)NC(c1ccccc1)c1ccccc1.O=C(O)C(=O)O (stereo not shown),-65.8
11,COc1ccc(N(CC(=O)NC2CCCCC2)C(=O)c2ccc(C)s2)c(OC)c1,-18.1
12,CC(C)(C)SCCNC(=O)c1ccc(CN2CCc3ccccc3C2)cc1,-35.1
13,CCn1cnc2cc(NCc3ccncc3)ccc21,6.89
14,C1CCC(NC2=NCCC2)CC1.Cl,-1.01
15,CC(C)CC(=O)N(c1ccc(F)cc1)C1C=CS(=O)(=O)C1 (stereo not shown),14.4
16,CCn1c(SCC(=O)Nc2cccc(C)c2)nc2nc3c(cc2c1=O)COC(C)(C)C3,-23.1
17,CCN1CCN(c2nc(-c3ccccc3)nc3ccccc23)CC1,-63
18,O=C1c2ccccc2C(=O)C12OC2c1ccc(Cl)cc1 (stereo not shown),6.63
19,Cc1ccc(C)c(Cn2nnc3c(=O)[nH]c(C4CCCN(C(=O)CC(C)C)C4)nc32)c1 (stereo not shown),-14.6
20,Cc1cc(C(N)=O)c2cc(Br)ccc2n1,1.34
21,COc1ccc(Cl)cc1NC(=O)C1CC(=O)N(c2ccc(F)cc2)C1 (stereo not shown),4.41
22,Cc1nn(S(=O)(=O)N2CCOCC2)c(C)c1Br,-0.162
23,CC(C)OC(=O)CC(=O)CSc1nc2c(cc1C#N)CCCCCC2,-4.33
24,Cc1cccc(N2CCN(CC(O)COc3ccc(Cl)cc3)CC2)c1 (stereo not shown),-41.3
25,O=C(CNC(=O)c1ccc(Cl)cc1)c1ccccc1,-9.6
26,CCOc1ccc(S(=O)(=O)NCCc2cn3ccccc3n2)cc1,-11

row,SMILES,"hERG current change (%, negative = inhibition) at 10uM [%]"
1,CCOc1ccc(C2C(C#N)=C(N)N3C(=C2C#N)Sc2ccccc23)cc1 (stereo not shown),9.5
2,c1ccc(Cn2nc(-c3ccccc3)nc2-c2ccccc2)cc1,-2.5
3,COc1ccccc1-n1cnnc1SCC(=O)c1cc(C)n(Cc2cccs2)c1C,-27.8
4,CCC1CCCCN1CCCNC(=O)CNC(=O)c1nn(-c2ccc(OC)c(Cl)c2)c(=O)c2ccccc12 (stereo not shown),-39.4
5,CCOc1cc(CNc2ccc3c(c2)OCCO3)cc(Br)c1OCC(N)=O,-17.6
6,COc1ccc(S(=O)(=O)Cc2ccc(C(=O)NCc3ccccc3)o2)cc1,-14.3
7,N#C/C(=C\c1c(N2CCC(C(N)=O)CC2)nc2ccccn2c1=O)C(=O)NC1CCCCC1,20.9
8,COc1ccc(OCCCCn2c(CO)nc3ccccc32)cc1,-24.5
9,CC(C)(C)OC(=O)N1CCN(c2ccc([N+](=O)[O-])cc2)CC1,-73.3
10,CCOC(=O)C1CCN(C(=O)C2CCN(C(=O)c3ccc([N+](=O)[O-])cc3)CC2)CC1,-69.3
11,c1ccc(-c2nc3ccccc3nc2N2CCOCC2)cc1,-54.7
12,CC1=C(C(=O)OCc2ccccc2)C(c2ccccc2-c2ccccc2)NC(=O)N1CCCCCC(=O)O (stereo not shown),-63.1
13,CCCn1c(CN(C)Cc2ccccc2)nc2c1c(=O)n(C)c(=O)n2C,-23.4
14,NC(N)=N/N=C/c1cn(-c2ccccc2)nc1-c1cccs1.O=[N+]([O-])O,-62.1
15,COc1ccc(Cl)cc1NC(=S)NNC(=O)c1cccnc1,36.9
16,O=C(O)c1ccc2c(c1)S(=O)(=O)c1cc(Cl)ccc1C2=O,19.5
17,O=C(COC(=O)Cc1cccs1)Nc1cccc(S(=O)(=O)N2CCOCC2)c1,0.0981
18,COc1nc2c(C)cccc2cc1-c1noc(-c2ccco2)n1,-8.01
19,Cc1ccccc1NC(=O)CSc1nnnn1C,6.94
20,C1CCCCC1.OCCN1CCN(C2Cc3cc(Cl)ccc3Sc3ccc(Cl)cc32)CC1 (stereo not shown),9.86
21,O=C(c1ccc2c(c1)OCO2)C1CCCN(Cc2ccc3cccc(F)c3n2)C1 (stereo not shown),-87
22,O=C(c1cccs1)N1CCN(Cc2ccccc2[N+](=O)[O-])CC1,-17.7
23,Cc1ccc(-n2nc(C(=O)O)cc2-c2ccccc2)cc1,14.5
24,Cc1ccc(S(=O)(=O)Nc2ccccc2/C=N/c2nc3ccccc3n2C)cc1,-13.5
25,COc1cccc(OCc2cc(C(=O)N3CCN(c4ccccc4O)CC3)no2)c1,4.71
26,Cl.O=C1c2cccc3cccc(c23)C(=O)N1CCN1CCN(CC(O)COCc2ccc(Cl)cc2)CC1 (stereo not shown),-72.5
